Among the data in PubChem BioAssay are outcome, inhibition and activation values, retold here.

For part of these data: Entries with a potency or affinity are not part of this list. Active and inactive are the calls of the source.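 Rule for the calls, unless noted: active = fluorescence ratio normalized to control raised more than 50% in primary screen plus both repeat runs; inactive = the rest.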

Test [1] deals with TRPC4 beta (transient receptor potential cation channel C4), mouse. The test is described as follows: activators of mouse TRPC4 channel, confirmation, cell-based, Fluo4 calcium, HEK293 TRPC4beta/mu-opioid, duplicates, 10 µM (AID 2426). The conditions noted are these: Fluo4 calcium fluorescence, at 10 µM; stronger effect = higher value.
In test [2] the test system is transient receptor potential cation channel C4 beta (TRPC4), mouse. In words: activators of mouse TRPC4 channel, confirmation, cell-based, second round, Fluo4, HEK293 TRPC4beta/mu-opioid, 1 µM (AID 2461;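 active = primary screen active and over 50% activation in each of two duplicate runs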). Conditions: Fluo4 calcium fluorescence, at 1 µM; stronger effect = higher value.
In test [3] the test system is TRPC4 (transient receptor potential cation channel C4 beta), mouse. The test is described as follows: positive allosteric modulators of mouse TRPC4, confirmation, cell-based, second round, Fluo-4, HEK293 TRPC4beta/mu-opioid, 1 µM (AID 2554;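 active = primary screen hit whose fluorescence ratio, in both repeats, exceeds the weak agonist control mean by 3 SD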). Conditions: DAMGO EC20, Fluo-4 calcium flux, at 1 µM; stronger effect = higher value. On the technique in general: Calcium flux is commonly read through the fluorescence of an indicator in the cells.

Test [4] has as its system TRPC4 beta (transient receptor potential cation channel C4), mouse. The test is described as follows: positive allosteric modulators of mouse TRPC4, confirmation, cell-based, Fluo-4, HEK293 TRPC4beta/mu-opioid (AID 2555;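 active = primary screen hit whose calcium fluorescence ratio, in both repeats, exceeds the weak agonist control mean by 3 SD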). Conditions: DAMGO EC20, Fluo-4 calcium flux, at 10 µM; stronger effect = higher value.
For test [5], the target named is Short transient receptor potential channel 4 (Mus musculus) (UniProt Q9QUQ5). The test is described as follows: inhibitors of mouse TRPC4 channel, confirmation, cell-based, Fluo4, HEK293 TRPC4beta/mu-opioid (AID 2636;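 active = calcium signal cut by more than 3 SD below the full-agonist control yet still positive, in both repeats and the earlier primary screen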). The conditions noted are these: DAMGO, Fluo4 calcium flux, at 10 µM; stronger effect = higher value.
Short transient receptor potential channel 4 (Mus musculus), sequence (Q9QUQ5 whole entry, looked up): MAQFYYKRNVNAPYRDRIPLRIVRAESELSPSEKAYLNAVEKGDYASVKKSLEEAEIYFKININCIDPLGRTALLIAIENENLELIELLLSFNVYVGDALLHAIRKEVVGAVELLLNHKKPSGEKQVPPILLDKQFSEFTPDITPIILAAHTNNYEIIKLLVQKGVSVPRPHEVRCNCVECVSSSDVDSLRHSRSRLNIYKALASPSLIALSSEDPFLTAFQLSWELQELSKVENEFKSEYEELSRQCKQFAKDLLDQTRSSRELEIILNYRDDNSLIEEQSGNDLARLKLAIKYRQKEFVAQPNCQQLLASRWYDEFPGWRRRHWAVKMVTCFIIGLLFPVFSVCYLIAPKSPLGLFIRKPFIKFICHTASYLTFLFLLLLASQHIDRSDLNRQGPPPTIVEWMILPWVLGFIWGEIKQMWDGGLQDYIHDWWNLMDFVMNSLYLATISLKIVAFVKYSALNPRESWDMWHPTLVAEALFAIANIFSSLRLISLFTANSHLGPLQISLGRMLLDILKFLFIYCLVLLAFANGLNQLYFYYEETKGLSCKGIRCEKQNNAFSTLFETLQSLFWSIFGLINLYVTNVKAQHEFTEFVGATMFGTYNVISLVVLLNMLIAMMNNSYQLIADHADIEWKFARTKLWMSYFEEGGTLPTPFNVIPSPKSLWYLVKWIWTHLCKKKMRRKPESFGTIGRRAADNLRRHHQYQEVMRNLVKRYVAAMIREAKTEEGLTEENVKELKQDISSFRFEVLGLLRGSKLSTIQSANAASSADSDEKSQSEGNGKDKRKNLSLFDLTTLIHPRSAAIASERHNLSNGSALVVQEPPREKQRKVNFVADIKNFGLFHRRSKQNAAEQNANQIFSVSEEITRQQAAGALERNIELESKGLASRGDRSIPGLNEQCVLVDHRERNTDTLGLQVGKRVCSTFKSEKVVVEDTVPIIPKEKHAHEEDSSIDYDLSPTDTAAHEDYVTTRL
Test [6] shares this target. In words: inhibitors of mouse TRPC4 channel, confirmation, cell-based, second round, Fluo4, HEK293 TRPC4beta/mu-opioid, 1 µM (AID 2637;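 active = calcium signal ratio cut to more than 3 SD under the fully stimulated control mean yet still positive, in both repeats and the primary screen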;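 for inhibition: percent of integrated ratio relative to wells lacking test compound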). The conditions noted are these: Fluo4 calcium flux, DAMGO, at 1 µM; stronger effect = higher value.
The target is the same in test [7]. In words: mouse TRPC4 channel activators, dose response, cell-based, HEK293 TRPC4/mu-opioid, Fluo-4 calcium (AID 434937;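 active = primary screen activator hit with a dose response curve and TRPC4 channel activation at any tested dose; inactive = no activation, no dose response, or not a primary hit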).
Test [8] shares this target. The test is described as follows: TRPC4 positive allosteric modulators, dose response, cell-based, HEK293 TRPC4/mu-opioid, Fluo-4 calcium, EC20 DAMGO (AID 434941;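 active = earlier screen potentiator hit that boosts the TRPC4 ion channel at some dose, with a dose response; inactive = no potentiation, no dose response, or not a prior hit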;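 note: calcium entry triggered by an EC20 dose of DAMGO at the co-expressed mu-opioid receptor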).
Test [9] concerns the target Short transient receptor potential channel 6 (Mus musculus) (UniProt Q61143). In words: inhibition of mouse TRPC6 channel, confirmation, selectivity assay for TRPC4 inhibitor project, cell-based, HEK293, membrane potential dye, duplicate (AID 434948;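 active = active in primary screen and both duplicates, each dropping signal beyond three positive-control SD with fluorescence still positive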). Conditions: HEK293 TRPC6, membrane potential dye fluorescence, at 10 µM, stimulated with maximal-effect acetylcholine; stronger effect = higher value.

Test [10] has the same target. In words: activation of mouse TRPC6 channel, confirmation, selectivity assay for TRPC4 activator project, cell-based, HEK293, membrane potential dye, duplicate (AID 434950;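 active = membrane potential signal rise above negative control mean plus 3 SD in both duplicates, also active in the earlier TRPC4 screen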;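 for activation: 0% = buffer only wells and 100% = acetylcholine maximal-effect wells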). Conditions: HEK293 TRPC6, membrane potential fluorescence, at 10 µM; stronger effect = higher value.
For test [11] the target is unchanged. In words: TRPC6 potentiation by TRPC4 potentiator hits, confirmation, selectivity assay for TRPC4 potentiator project, HEK293 cells, membrane potential dye, duplicate (AID 434952;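 active = compound raising the membrane signal above positive-control mean plus 3 SD in both repeats, and a primary screen hit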). The conditions noted are these: HEK293 TRPC6, membrane potential dye fluorescence, at 10 µM, maximal acetylcholine added after compound; stronger effect = higher value.
Test [12] deals with Short transient receptor potential channel 4 (Mus musculus) (UniProt Q9QUQ5). The test is described as follows: calcium flux activators in TRPC4/5HT1a cells, counter-screen for TRPC4 activator project, cell-based, second counter screen, HEK293 TRPC4/5HT1a, Fluo-4 (AID 434977;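 active = calcium signal rise above buffer-control mean plus 5 SD in both duplicates, and also a hit in the primary screen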). Conditions: Fluo-4 calcium flux, at 10 µM; stronger effect = higher value.
A short description of test [13]: calcium flux inhibitors in TRPC4/5HT1a cells, confirmation, counter-screen for TRPC4 inhibitor project, cell-based, second counter screen, HEK293 TRPC4/5HT1a, Fluo-4 (AID 434978;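 active = primary screen active whose calcium signal fell more than 3 SD beyond the full-serotonin control mean in both duplicate plates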;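 for outcome: serotonin given first at submaximal then at maximal dose after compound preincubation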). Conditions: Fluo-4 calcium flux, at 10 µM, serotonin added to trigger calcium flux; stronger effect = higher value.
For test [14], the system named is TRPC4 (mouse), co-expressed with 5HT1a in HEK293. The test is described as follows: calcium flux potentiators in TRPC4/5HT1a cells, confirmation, counter-screen for TRPC4 potentiator project, cell-based, second counter screen, HEK293 TRPC4/5HT1a, Fluo-4 (AID 434979;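 active = signal rise over 3 SD above mean of control wells given weak agonist, in both repeats and first screen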). The conditions noted are these: Fluo-4 calcium flux, at 10 µM, serotonin added at its EC20 dose; stronger effect = higher value.

Test [15] in a line: calcium flux activation in mu-opioid HEK293 cells, confirmation, counter-screen for TRPC4 activator project, cell-based, HEK293 mu-opioid receptor line (AID 449723;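 active = hit in primary screen, with calcium signal over 5 SD above buffer well mean in both duplicates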;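 note: counter screen cells carry the mu-opioid receptor alone and lack TRPC4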). The conditions noted are these: Fluo-4 calcium fluorescence, at 10 µM; stronger effect = higher value.
Test [16] is described as follows: calcium flux enhancement in mu-opioid HEK293 cells, confirmation, counter-screen for TRPC4 allosteric potentiator project, cell-based, HEK293 mu-opioid receptor line (AID 449724;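 active = calcium signal rise more than 3 SD above the low-dose agonist control mean, in both duplicate plates and the primary screen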;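 note: HEK293 cells carrying mu-opioid receptor only with no TRPC4 channel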). The conditions noted are these: Fluo-4 calcium flux, at 10 µM, compound added before EC20 DAMGO stimulus; stronger effect = higher value.

By inhibition is commonly meant the percentage by which the read-out fell short of the control.

Short transient receptor potential channel 6 (Mus musculus), sequence (Q61143 whole entry, looked up): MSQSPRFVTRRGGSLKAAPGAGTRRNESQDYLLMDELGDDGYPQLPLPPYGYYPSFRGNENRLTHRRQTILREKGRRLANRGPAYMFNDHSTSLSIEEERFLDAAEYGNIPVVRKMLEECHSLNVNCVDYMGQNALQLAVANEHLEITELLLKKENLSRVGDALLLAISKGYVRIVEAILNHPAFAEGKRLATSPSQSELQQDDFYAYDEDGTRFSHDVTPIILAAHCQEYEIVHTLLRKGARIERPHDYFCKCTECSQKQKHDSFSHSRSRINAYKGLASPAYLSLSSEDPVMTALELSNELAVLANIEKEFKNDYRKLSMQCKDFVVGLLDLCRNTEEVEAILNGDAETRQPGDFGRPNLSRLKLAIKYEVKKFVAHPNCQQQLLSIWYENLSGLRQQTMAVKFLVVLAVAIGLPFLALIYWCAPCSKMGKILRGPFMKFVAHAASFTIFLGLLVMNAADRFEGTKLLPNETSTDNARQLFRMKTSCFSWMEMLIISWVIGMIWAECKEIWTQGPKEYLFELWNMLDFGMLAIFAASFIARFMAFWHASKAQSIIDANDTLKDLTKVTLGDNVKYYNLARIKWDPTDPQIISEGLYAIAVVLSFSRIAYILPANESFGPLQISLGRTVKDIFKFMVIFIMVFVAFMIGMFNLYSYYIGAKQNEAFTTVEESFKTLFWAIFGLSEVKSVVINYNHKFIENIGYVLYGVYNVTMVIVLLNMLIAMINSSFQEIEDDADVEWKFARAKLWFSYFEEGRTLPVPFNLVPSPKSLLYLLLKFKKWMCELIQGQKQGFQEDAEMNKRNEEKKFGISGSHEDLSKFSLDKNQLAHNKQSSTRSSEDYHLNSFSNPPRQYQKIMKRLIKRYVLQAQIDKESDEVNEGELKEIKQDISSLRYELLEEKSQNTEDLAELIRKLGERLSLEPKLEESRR

Turning to `Cc1nn(C(=O)c2cccnc2)c(C)c1Sc1ccccc1`, the outcome in test [1], in test [2], in test [3], in test [4], in test [6] and in test [7] was inactive. Besides, the outcome in test [8], in test [9], in [10], in test [11], in test [12] and in test [14] was inactive. Moreover, the outcome in test [15] and in [16] was inactive. The figures for the inhibition in test [5] and in test [13] were 92% (active) and 16.5% (active), respectively.

Turning to `Cn1c(-c2ccc(F)cc2)cnc1NCc1ccc(F)cc1`, the result in test [1], in test [2], in [3], in test [4], in test [7] and in test [8] was inactive. The outcome in [9], in [10], in test [11], in test [12], in [14] and in test [15] was inactive. Moreover, in [16], the result was inactive. In addition, the inhibition in test [5] was 90% (active); in [6], 68% (active); in test [13], 22.5% (active).

Take `CC[n+]1c(/C=C/Nc2ccccc2)oc2ccc(OC)cc21`: the outcome in test [1], in [2], in [3], in test [4], in test [6] and in [7] was inactive. Moreover, the outcome in test [8], in test [10], in [11], in test [12], in test [14] and in test [15] was inactive. Moreover, the outcome in [16] was inactive. The inhibition in test [5] was 92% (active); in test [9], 46.5% (active); in test [13], 34% (active).

In the case of `CCOc1cc(CNC2CCCC2)cc(Cl)c1OCc1ccccc1`, the outcome in test [1], in test [2], in [3], in test [4], in test [6] and in test [7] was inactive. In addition, the outcome in test [8], in [9], in [10], in test [11], in test [12] and in test [14] was inactive. Moreover, the result in [15] and in [16] was inactive. Moreover, the inhibition in test [5] is 76% (active); in test [13], 33% (active).

Regarding `CCc1ccc(/C=C2/SC(=S)N(CCCC(=O)Nc3ccccc3C(=O)O)C2=O)cc1`, the result in test [1], in test [2], in test [3], in test [4], in test [6] and in test [7] was inactive. Besides, the result in [8], in test [9], in test [10], in test [11], in test [12] and in [14] was inactive. In addition, the result in test [15] and in [16] was inactive. In addition, the inhibition in test [5] is 93% (active); in test [13] it was 21.2% (active).

As to `NC1=NC2=C(CCCC2)C2(CCCCC2)S1`, the outcome in test [1], in test [2], in [3], in test [4], in [6] and in test [7] was inactive. For the same compound, the result in [8], in test [10], in test [11], in test [12], in test [14] and in test [15] was inactive. Moreover, the outcome in test [16] was inactive. Also, the inhibition in test [5] is 91% (active); in [9] it was 44.5% (active); in [13] it was 14% (active).

Take `Cc1c(CCOC(=O)CC23CC4CC(CC(C4)C2)C3)sc[n+]1Cc1ccccc1`: the result in test [1], in test [2], in test [3], in test [4], in test [6] and in test [7] was inactive. In addition, the outcome in test [8], in test [10], in [11], in test [12], in test [14] and in test [15] was inactive. Also, the result in test [16] was inactive. Besides, the inhibition in test [5] is 96% (active); in test [9], 44.5% (active); in test [13], 19.6% (active).

As for `Cc1nc2ccccc2n1CCOc1ccc(F)cc1`, the result in test [1], in test [2], in [3], in test [4], in [7] and in test [8] was inactive. The outcome in test [9], in test [10], in test [11], in test [12], in test [14] and in test [15] was inactive. In addition, in test [16], the outcome was inactive. Moreover, the inhibition in test [5] is 95% (active); in test [6] it was 79% (active); in [13], 7.92% (active).

On to `COc1cc(CNC2CCCC2)c(Br)cc1OCc1ccccc1`, for which the outcome in test [1], in test [2], in test [3], in test [4], in [6] and in test [7] was inactive. The outcome in [8], in test [9], in test [10], in [11], in [12] and in [14] was inactive. The outcome in [15] and in [16] was inactive. In addition, the inhibition was 87% (active) in test [5] and 34.4% (active) in [13].

Turning to `COc1cc(CN(C)CC2CCCN(CCc3ccccc3F)C2)cc(Cl)c1OC` (stereo not given), the result in test [1], in test [2], in test [3], in [4], in test [6] and in [7] was inactive. Also, the result in test [8], in [9], in [10], in test [11], in test [12] and in test [14] was inactive. In addition, the result in test [15] and in test [16] was inactive. The figures for the inhibition in test [5] and in test [13] were 93% (active) and 0.1% (active), respectively.

On to `C=CCOc1ccc(C2CC(C)=NN2c2ccccc2)cc1` (stereo not given), for which the outcome in test [1], in test [2], in [3], in test [4], in test [7] and in test [8] was inactive. The outcome in [9], in test [10], in test [11], in test [12], in test [14] and in test [15] was inactive. Further, the result in test [16] was inactive. The inhibition is 84% (active) in [5], 44% (active) in test [6] and 32% (active) in test [13].

On to `OCCNc1nc2ccccc2n1CCN1CCCCC1`, for which the result in test [1], in test [2], in test [3], in [4], in test [6] and in [7] was inactive. The outcome in [8], in test [9], in [10], in [11], in [12] and in test [14] was inactive. In addition, the outcome in test [15] and in test [16] was inactive. Moreover, the inhibition is 91% (active) in test [5] and 22.9% (active) in [13].

For `COC(=O)CSc1nn(-c2ccc(F)cc2)c(=S)s1`, the outcome in test [1], in test [2], in test [3], in test [4], in test [7] and in test [8] was inactive. For the same compound, the result in test [9], in [10], in test [11], in test [12], in [14] and in [15] was inactive. Moreover, the result in test [16] was inactive. For the same compound, the inhibition in test [5] was 90% (active); in [6], 39% (active); in test [13] it was 39.2% (active).

Consider `CCOC(=O)C1=NN(c2ccccc2C)C2=NC(C)=C(C(=O)OC)C(c3cccc(OC)c3)N12` (stereo not given), for which the outcome in test [1], in test [2], in [3], in test [4], in [6] and in test [7] was inactive. Besides, the result in test [8], in test [9], in [10], in [11], in test [12] and in [14] was inactive. Moreover, the outcome in test [15] and in test [16] was inactive. Also, the inhibition is 75% (active) in test [5] and 20.5% (active) in test [13].

On to `Cc1ccc(NC(=O)CN2CCc3ccccc3C2)cc1S(=O)(=O)N1CCOCC1`, for which the outcome in test [1], in test [2], in test [3], in [4], in test [7] and in test [8] was inactive. Besides, the result in test [9], in test [11], in [12], in test [13], in test [14] and in test [15] was inactive. Besides, in test [16], the outcome was inactive. The inhibition in test [5] is 92% (active); in test [6], 46% (active). For the same compound, the activation in test [10] is 30.5% (active).
